High-throughput results as filed in PubChem.
A selection: hits, their analogues and other compounds. The true share with any hit is near 10%.
RORg inh: qHTS for inhibitors of ROR gamma transcriptional activity; Nuclear receptor ROR-gamma (Mus musculus), P51450; Drosophila S2 Gal4-RORgamma UAS-luciferase reporter, 20 h; Potency, µM (series often up to 53.6 µM), usual class: inhibitors; 310,000 tested, 5.4% active; AID 2551, 2010; further: nearly all actives have a fitted effect of over 60% in size
Target sequence (P51450 whole entry, looked up, the tested form may be a part): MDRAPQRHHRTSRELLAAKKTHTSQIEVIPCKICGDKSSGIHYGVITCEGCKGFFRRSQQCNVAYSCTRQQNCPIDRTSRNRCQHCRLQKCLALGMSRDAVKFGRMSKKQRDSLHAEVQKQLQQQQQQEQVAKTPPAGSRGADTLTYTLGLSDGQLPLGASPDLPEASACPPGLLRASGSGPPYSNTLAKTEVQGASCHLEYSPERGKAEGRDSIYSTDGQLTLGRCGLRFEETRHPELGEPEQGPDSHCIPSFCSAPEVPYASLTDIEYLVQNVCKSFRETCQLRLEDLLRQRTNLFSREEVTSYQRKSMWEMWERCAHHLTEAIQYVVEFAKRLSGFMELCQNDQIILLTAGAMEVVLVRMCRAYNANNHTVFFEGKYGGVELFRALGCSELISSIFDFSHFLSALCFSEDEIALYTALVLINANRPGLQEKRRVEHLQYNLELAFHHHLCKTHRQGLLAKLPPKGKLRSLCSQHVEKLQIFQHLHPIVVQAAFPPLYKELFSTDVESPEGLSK
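Using a luciferase readout, inhibitors were identified by reduced reporter activity in Drosophila cells coexpressing a copper-inducible Gal4–ROR gamma fusion and UAS-driven Photinus luciferase, incubated 20 hr after 700 uM copper sulfate.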
MCF10A rerep: A quantitative high throughput screen for small molecules that induce DNA re-replication in MCF 10a normal breast cells; AID 624296, 2012; Potency, µM (titrated, usually from 46.1 µM), most hits filed as activators; 350,000 tested, 2.9% active; MCF 10A DNA re-replication, Hoechst nuclear intensity, 48 h; further: nearly all actives have a fitted effect of over 50% in size
Gal4-VP16 FLuc: VP16 counterscreen qHTS for inhibitors of ROR gamma transcriptional activity. Drosophila S2 Gal4-VP16 UAS-luciferase, luminescence, 20 h. Potency, µM (titrated, usually from 53.6 µM), most hits filed as inhibitors. 310,000 tested, 3.5% active. AID 2546, 2010;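 further: Gal4-VP16 expression switched on by copper sulfate through the metallothionein promoter; nearly all actives have a fitted effect of over 50% in size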
SW480 rerep: A quantitative high throughput screen for small molecules that induce DNA re-replication in SW480 colon adenocarcinoma cells; SW480 DNA re-replication, Hoechst DNA content imaging, 48 h; Potency, µM (doses to about 46.1 µM), most hits filed as activators; 340,000 tested, 1.8% active; AID 624297, 2012; further: nearly all actives have a fitted effect of over 55% in size
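Compounds, transferred as 23 nL by pin tool, were incubated with cells for 48 hr; DNA content per nucleus was then quantified by Hoechst staining and fluorescence plate imaging.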
ELG1 repair inh: qHTS screen for small molecules that inhibit ELG1-dependent DNA repair in human embryonic kidney (HEK293T) cells expressing luciferase-tagged ELG1; 330,000 tested, 2.3% active; Potency, µM (highest dose often 46.1 µM), actives largely listed as inhibitors; HEK293T ELG1-luciferase reporter, luminescence, 16 h; DNA damage induced by 5-fluorouridine; further: nearly all actives have a fitted effect of over 55% in size
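HEK293T cells expressing luciferase-tagged ELG1 (2,000/well) received 5-Fluorouridine plus compound or DMSO for 16 hr at 37 °C. Luciferase was read by ONE-Glo luminescence after 30 min at room temperature.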
A number is an active result; n = inactive; u = inconclusive; x = no result shown; [ ] = another dose, or the depositor's remark. The call rests on the fitted dose curve; in most records, active means well fitted curve in the direction sought with a large enough effect; inconclusive means small, poorly fitted or top-dose-only effect, or another doubt; inactive means no such curve, though single readings can be large; an effect the other way counts as inactive or inconclusive.

SMILES | RORg inh | MCF10A rerep | Gal4-VP16 FLuc | SW480 rerep | ELG1 repair inh
C/C=C/OC(=O)NC(c1ccccc1)[C@@]1(C(=O)OCC)CCCC1=O (some centres not stated) | n[10 µM] | x | n[10 µM] | x | x
CCOC(=O)N1CCN(C(=O)c2ccc3oc(CCCc4ccccc4)nc3c2)CC1 | n | n | n | n | u
Cn1c(=O)c2c(nc(NCCCO)n2C/C=C/c2ccccc2)n(C)c1=O | u | n | u | n | 12µM
O=C(c1cccc(F)c1)N(Cc1nc2ccccc2c(=O)[nH]1)C1CCCC1 | 6.31µM | n | u | n | n
CCCn1c2ccccc2c2nnc(SC(CC)C(=O)Nc3cc(C)on3)nc21 (configuration not stated) | n | n | n | n | 23µM
O=C(Nc1cccc(-c2nc3ccccc3s2)c1)C1=COCCO1 | n | n | n | x | n
O=C1N/C(=N\N=C\c2cccs2)SC1Cc1ccc(Cl)cc1 (configuration not stated) | 1.1µM | u | 0.63µM | n | n
Cc1csc(SCC(=O)NCc2ccccc2Cl)n1 | n | n | n | n | n
Cc1ccc(S(=O)(=O)N2CCOCC2)cc1C(=O)Nc1ccccc1N1CCOCC1 | x | n | x | n | n
Oc1cc2c(cc1CN1CCc3ccccc3C1)OCO2 | n | n | n | n | n
COc1ccc2no[n+]([O-])c2c1 | 6.31µM | x | 7.08µM | x | u
O=S(=O)(Nc1ccc(-n2cccc2)cc1)c1ccc(Cl)cc1Cl | 20µM | u | 14µM | n | n
COc1cc(/C=C/c2cc(C(F)(F)F)[nH]c(=O)n2)cc(OC)c1OC | u | u | u | 20.6µM | u
Cc1cc(O)c(C(C)C)cc1NC(=O)Nc1ccc([N+](=O)[O-])cc1 | x | n | x | n | x
CC(C)CC(C)NNC(=O)c1cc2ccccc2[nH]1 (configuration not stated) | n | n | n | n | u
CCN1CCN(c2cc(C)c3cc(NC(=S)N4CCN(c5ccccc5)CC4)ccc3n2)CC1 | u | 21µM | n[10 µM] | 18µM | u
Cc1[nH]nc(C(=O)NN=Cc2ccccc2Cl)c1N=NN(C)C | x | 16µM | x | 15µM | x
COc1cc(C(=O)NS(=O)(=O)c2ccccc2C)ccc1Cc1cn(C)c2ccc(NC(=O)OC3CCCC3)cc12 | u | 21µM | n | n | x
NC(N)=N/N=C/c1ccc2cccc(OCc3ccccc3)c2n1 | n | u | n | n[9.22 µM] | n
COc1ccc2oc(=O)c(C(=O)Nc3ccccc3C)cc2c1 | 0.891µM | n | u | n | u
CCc1ccccc1NC(=S)N1N=CCC1c1ccccc1 (configuration not stated) | 3.16µM | n | 7.94µM | n | u
Nc1nonc1-c1nc2ccccc2n1Cc1ccc(F)cc1Cl | 16µM | n | u | u | n
COc1ccc(C(=O)NC(=S)Nc2ccccc2F)cc1 | 4.5µM | n | 11µM | n | u
O=C(NCc1ccco1)c1ccc(C(=O)NCc2ccco2)cc1 | x | n | x | n | x
Cc1c(C(=O)Nc2ccccc2)cnn1-c1ccccc1 | x | n | x | n | x
SMILES | RORg inh | MCF10A rerep | Gal4-VP16 FLuc | SW480 rerep | ELG1 repair inh
CCOC(=O)CCN1C(=O)[C@H]2[C@@H]3[C@H](O)[C@H](O)CC(=O)[C@H]3CC[C@H]2C1=O | n[10 µM] | x | n[10 µM] | x | x
O=[N+]([O-])c1ccc(N/N=C\c2cccn2-c2ccccc2)nc1 | 2.5µM | 15µM | u | u | n
CN(C)S(=O)(=O)c1cccc(NC(=S)NC2CCCCC2)c1 | n | n | n | u | n
O=C(N/N=C\c1c(O)ccc2ccccc12)c1ccc(S(=O)(=O)N2CCCCC2)cc1 | 2.5µM | n | 4µM | u | u
Cc1ccc(C(=O)N/N=C\C=C\c2ccccc2[N+](=O)[O-])cn1 | n | n | u | n | n
CCNC(=O)c1cc2c(=O)n3cccc(C)c3nc2n(CCc2ccccc2)c1=N | n[0.365 µM] | u | x | u | u
Cc1ccc(C(C)C)cc1OCC(=O)NCCCn1ccnc1 | x | 1.46µM | x | n | n
C[C@@H]1CCC(=O)N(CC[C@H](N=[N+]=[N-])c2ccccc2)CC1 | n | n | n | n | n
COc1ccc(OC)c(-n2c(SCC(=O)NCC3CCCO3)nc3ccccc3c2=O)c1 (configuration not stated) | x | n | x | n | n
CCN(C1CCS(=O)(=O)C1)S(=O)(=O)c1ccc2ccccc2c1 (configuration not stated) | x | n | x | n | n
C=CCC(Nc1ccccc1)C12C=CC(O1)C(C(=O)OC)=C2C(=O)OC (configuration not stated) | 5.6µM | 13µM | 6.3µM | u | n
COc1ccc(Nc2nc(-c3sc(C)nc3C)cs2)cc1 | n | u | n | 1.5µM | n
O=C(N/N=C/c1ccccc1)c1ccc(CN2C(=O)c3cccc4cccc2c34)cc1 | n | 16.4µM | n | u | u
CCOC(=O)c1cnc(-n2nc(C)cc2C)nc1Nc1ccc(OC)cc1 | 1.6µM | n | 2.5µM | u | u
Cc1cc(C)n(-c2ncc3c(n2)N(CCO)CCOC3=O)n1 | n | n | n | n | n
COc1ncccc1C(=O)N1CCCC(N2CCN(c3cccc(Cl)c3)CC2)C1 (configuration not stated) | n | n | n | n | n
Cc1cccc(OCCn2c(=S)[nH]c3ccccc32)c1 | 1.3µM | n | 1.6µM | n | n
Cc1[nH]c2ccccc2c1C(=O)CSc1nc2cc(S(=O)(=O)N3CCCCC3)ccc2o1 | u | n | n | n | 15µM
COCCCn1c(C23CC4CC(CC(C4)C2)C3)n[nH]c1=S | 5µM | n | 6.3µM | n | n
CCNC(=O)C1CCCN1S(=O)(=O)c1ccc(C)cc1 (configuration not stated) | n | 21µM | n | n | n
CCn1nc(NC(=O)C2CCCO2)c2cc3cc(C)ccc3nc21 (configuration not stated) | n | n | n | n | u
Fc1cccc(Nc2ncnc3[nH]ncc23)c1 | n | 4.1µM | n | n | n
S=C(Nc1ccccc1Cl)N1CCCC1 | n | n | n | n | n
CCN(c1ccccc1)S(=O)(=O)c1ccc(NC(=O)c2nc(S(C)(=O)=O)ncc2Cl)cc1 | 6.3µM | u | 3.2µM | 5.2µM | u
